Hits are enriched below; roughly 7.3% of the tested compounds scored in any of these assays.
Luc counter – counter-screen: inhibitors of Kinase-Glo firefly luciferase. Q27757. Potency, µM (top dose mostly 38.3 µM), for the others: at the top dose activity change, negative = inhibition, usual class: inhibitors. Kinase-Glo luciferase, ATP luminescence, 8 min. actives 0.28% (n = 200,000); further: on the % scale 0 is the no-effect control and ±100 the full control effect; nearly all actives have a fitted effect of over 60% in size
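Light output from Kinase-Glo luciferase with luciferin and 10 uM ATP in 50 mM imidazole pH 7.2, KCl, MgCl2, Tween 20, BSA; compound pin-delivered, 8-min ambient incubation, then luminescence read.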
ELG1 genotoxic – inducers of genotoxicity in HEK293T ELG1-luciferase cells. HEK293T ELG1-luciferase reporter, luminescence, 16 h. Potency, µM (series often up to 46 µM), inactives show at the top dose activity change, positive = activation, hits mostly activators. actives 1.3% (n = 330,000). AID 504466; further: % of control where 0% means no effect; nearly all actives have a fitted effect of over 60% in size
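Luminescence read-out: rising ELG1-luciferase signal, reflecting elevated ELG1 protein under genetic stress, flags genotoxic compounds. Cells were treated for 16 hr at 37 °C before ONE-Glo detection.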
SMN2 splice up – increases expression of the SMN2 splice variant; HEK293 SMN2-luciferase splicing reporter, luminescence, 30-36 h; Potency, µM (series often up to 46.1 µM), without a hit: at the highest dose activity change, positive = activation, most hits filed as activators; actives 2.8% (n = 210,000); AID 1458; further: % of control where 0% means no effect; nearly all actives have a fitted effect of over 55% in size
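qHTS luciferase splicing reporter: luminescence rises when SMN2 exon 7 is included in transfected HEK293 cells. Compound exposure lasted 30-36 h at 37C, with 4.5 mM final sodium butyrate as control, followed by a ONE-Glo read.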
NPC1 prom act – activators of NPC1 promoter. Huh7 NPC1 promoter luciferase reporter, 24 h. Potency, µM (titrated, usually from 9.22 µM), inactives show at the top dose activation, actives largely listed as activators. actives 2.4% (n = 320,000); further: % of control where 0% means no effect; nearly all actives have a fitted effect of over 60% in size
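Huh7 cells stably carrying NPC1 promoter–luciferase, plated in Opti-MEM with 10% FBS for 2 h, were exposed to compound in DMSO for 24 h at 37 °C; luciferase reagent was added for 10 min and luminescence read.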
FLuc counter – firefly luciferase modulation, counter-screen for miR-21 project. P08659. purified FLuc, Km substrates, luminescence inhibition. Potency, µM (doses to about 57.5 µM), for inactives: top-dose activity change, negative = inhibition, usual class: inhibitors. actives 6.9% (n = 360,000). AID 588342;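 further: plate controls were vehicle for no effect and reference inhibitor for full effect; nearly all actives have a fitted effect of over 55% in size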
Target sequence (P08659 whole entry, looked up): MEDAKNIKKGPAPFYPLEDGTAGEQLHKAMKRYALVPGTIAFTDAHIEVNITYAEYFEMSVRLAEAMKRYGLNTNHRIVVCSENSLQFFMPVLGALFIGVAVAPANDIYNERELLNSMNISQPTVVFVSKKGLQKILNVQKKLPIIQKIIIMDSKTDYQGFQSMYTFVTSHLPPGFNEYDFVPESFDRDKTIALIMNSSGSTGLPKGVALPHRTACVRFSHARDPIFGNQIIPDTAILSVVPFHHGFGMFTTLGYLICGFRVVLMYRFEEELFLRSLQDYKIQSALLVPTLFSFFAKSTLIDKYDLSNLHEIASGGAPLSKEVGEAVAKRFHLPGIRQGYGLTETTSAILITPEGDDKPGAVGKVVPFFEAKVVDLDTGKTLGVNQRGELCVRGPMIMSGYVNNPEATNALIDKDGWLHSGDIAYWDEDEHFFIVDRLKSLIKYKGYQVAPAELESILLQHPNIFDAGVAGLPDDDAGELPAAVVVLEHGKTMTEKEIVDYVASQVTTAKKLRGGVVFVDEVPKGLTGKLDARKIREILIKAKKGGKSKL
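Purified P. pyralis luciferase, 10 nM final, with Km-level 10 uM D-luciferin and 10 uM ATP in 50 mM Tris acetate pH 7.5, 10 mM Mg acetate, 0.01% Tween-20, 0.05% BSA; 6-point qHTS titration about 60 µM downward; luminescence read.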
Rab9 promoter act – Rab9 promoter activation; actives 2.8% (n = 320,000); AID 485297; Huh7 Rab9 promoter-luciferase reporter, luminescence, 24 h; Potency, µM (titrated, usually from 9.22 µM), for inactives: at the highest dose activation, negative = inhibition, most hits filed as activators; further: % of control where 0% means no effect; nearly all actives have a fitted effect of over 60% in size
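Rab9 promoter-driven luciferase in stably transfected Huh7 cells; 1500 cells/well rested 2 h, exposed to compound in DMSO for 24 h at 37 °C, 5% CO2. Luminescence read 10 min after adding luciferase reagent at ambient temperature.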
* = called active by the depositor; u = inconclusive; x = no result given; [ ] = another dose, or the depositor's remark. The call rests on the fitted dose curve; in most records, active means well fitted curve in the direction sought with a large enough effect; inconclusive means small, poorly fitted or top-dose-only effect, or another doubt; inactive means no such curve, though single readings can be large; an effect the other way counts as inactive or inconclusive. Potency means the concentration at half of the fitted maximal effect.

SMILES	Luc counter	ELG1 genotoxic	SMN2 splice up	NPC1 prom act	FLuc counter	Rab9 promoter act
O=C(N/N=C/c1ccnc2ccccc12)c1ccccc1O	x	15.4%	x	14.5%	10.7µM*	7.8%
COc1ccc(-n2cnc3cc(NS(=O)(=O)c4ccccc4)ccc32)cc1	2.9%	3.4%	27.8%	2.6%	u	0.0%
COc1cc2c(cc1NC(=O)c1cccnc1)oc1ccccc12	-3.2%	u	u	u	15.1µM*	u
c1ccc(NCC2OCc3ccccc3CO2)cc1	-3.1%	u	15.8µM*	3.98µM*	23.9µM*	2.51µM*
O=C(COC(=O)c1cccnc1Cl)Nc1ccc2c(c1)OCCO2	-3.1%	6.6%	5.2%	-1.8%	8.49µM*	-2.5%
CC(=O)Nc1cccc(Oc2nc(-c3ccccn3)nc3ccccc23)c1	x	-14.8%	x	-6.3%	15.1µM*	-0.7%
Cc1nc2c(-c3ccccc3)c(C)nn2c(N)c1-c1ccccc1	-6.8%	u	12.6µM*	2.24µM*	1.07µM*	1.58µM*
Cc1nn2c3c(cnc2c1-c1ccccc1)C(=O)CCC3	-5.9%	u	-1.3%	u	15.1µM*	u
COc1ccc(-c2nnn(CC(=O)OC3CCCCC3)n2)cc1OC	x	1.9%	x	-0.4%	-9.7%	-2.6%
Cc1ccsc1/C=N/NC(=O)CO	-0.9%	5.2%	4.7%	0.0%	-1.5%	-9.7%
Nc1nc2ccccc2n1C(=O)c1ccccc1	11.2µM*	0.651µM*	1.58µM*	u	0.757µM*	0.355µM*
COc1cc(OC)c(NC(=O)N2CCCn3nc(C)cc32)cc1Cl	x	x	x	x	-1.6%	x
Cc1cccc(OCc2nc3ccccc3n2C)c1	x	u	x	u	23.9µM*	u
CCc1ccc(OCC(=O)Nc2ccc(-c3nc4ccccc4o3)c(O)c2)cc1	-5.0%	u	u	2µM*	9.5%	3.55µM*
COc1ccc(-c2ccc(CCC(=O)O)n2CC(=O)Nc2cccc(C(F)(F)F)c2)cc1	x	x	0.1%	x	u	x
Cc1ccc(N2Cc3ccccc3C2=O)cc1	x	1.64µM*	x	0.447µM*	1.9µM*	0.501µM*
CCCN1CCN(CCCNC(=O)c2cc3c(=O)n(C)c4ccccc4c3n2C)CC1	-2.9%	u	25.0%	-4.3%	-0.4%	-3.2%
COc1ccc(C(=O)Nc2cc(OC)c(Cl)cc2OC)cc1	-2.5%	0.5%	15.7%	16.3%	21.3µM*	9.5%
Cc1nn(C)cc1/C=C/C(=O)c1ccccc1	-20.3%	u	19.1%	u	1.51µM*	u
N/C(CC/C(N)=N/O)=N\O	-6.9%[7.66 µM]	x	-7.8%[9.22 µM]	x	x	x
O=C(OCc1ccc(F)cc1)c1cc(=O)c2ccccc2o1	x	1.0%	x	-4.0%	15.1µM*	1.0%
Cc1ccc(-c2noc(CN(C3CCCCC3)S(=O)(=O)c3ccc(F)cc3)n2)cc1	x	x	0.9%	x	2.0%	x
CC(C)(C)C(=O)NCCc1csc2nc(-c3ccc(F)cc3)nn12	x	x	x	x	3.2%	x
CCN(C(=O)c1cnc(N2CCOCC2)c2ccccc12)c1cc(C)ccc1C	x	x	x	x	-1.5%	x
Cc1ccc(/C=C/c2onc(C)c2S(=O)(=O)N2CCC(C(=O)NCc3ccc(N(C)C)cc3)CC2)cc1	x	x	x	x	2.8%	x
SMILES	Luc counter	ELG1 genotoxic	SMN2 splice up	NPC1 prom act	FLuc counter	Rab9 promoter act
COc1cccc(OC)c1C(=O)Nc1cccc(-c2nc3cc(C)cc(C)c3o2)c1	x	x	4.4%	x	u	x
Cc1cc(Cl)ccc1OCC(=O)N(Cc1sccc1C)C1CCS(=O)(=O)C1 (centres undefined)	x	x	1.9%	x	-12.8%	x
COc1cc2[nH]c3c(N4CCN(c5ccccn5)CC4)ncnc3c2cc1OC	1.4%	-5.3%	-39.4%	-12.9%	13.5µM*	5.0%
COc1ccc(NC(=O)C(NC(=O)C2CCC(C)CC2)C(C)C)cc1 (centres undefined)	x	x	4.6%	x	-1.1%	x
O=C(CSc1ccc(Cl)cc1)N1N=CCC1c1ccccc1 (centres undefined)	x	-0.3%	x	-2.7%	-13.5%	3.0%
COc1ccc(/C=N/Nc2nc(N3CCCCC3)nc(N3CCCCC3)n2)cc1[N+](=O)[O-]	0.2%	-8.1%	-8.6%	-1.6%	-5.9%	-5.9%
CCCC(=O)Nc1ccc(C(=O)COC(=O)C2CC2)cc1	x	15.3%	x	x	x	x
c1ccc(SCc2nc(-c3ccncc3)no2)cc1	-2.8%	14.6µM*	11.2µM*	3.98µM*	16.9µM*	u
O=[N+]([O-])c1cccc(NN=Nc2ccccc2)c1	x	u	x	u	10.7µM*	u
Cc1cccc(-c2cnn(-c3cccc([N+](=O)[O-])c3)c2N)c1	-5.6%	7.9%	u	17.7%	u	27.5%
CCCn1c(/N=C/c2c[nH]c3ccccc23)nc2ccccc21	-0.1%	-0.7%	-16.7%	3.0%	2.69µM*	-0.2%
Cc1ccc2cccc(NC(=O)c3ccc(-c4cccc(Cl)c4Cl)o3)c2n1	x	x	5.7%	x	0.0%	x
Cc1noc(-c2ccc(-c3noc(-c4ccc(F)cc4)n3)cc2)n1	x	x	x	x	-6.2%	x
CCOc1ccc(NCc2nc3ccccc3n2CCOc2ccc(C)cc2)cc1	x	x	-41.6%	x	u	x
O=C(Oc1ccc(-c2cnc3ccccc3n2)cc1)c1cc([N+](=O)[O-])ccc1Cl	-1.8%	u	u	3.98µM*	u	9.0%
CCOc1ccc(-c2nc(-c3cccs3)c(CC(=O)O)s2)cc1OC	-3.1%	u	15.5%	17.4%	3.01µM*	u
CC(=O)COc1cccc2ccc(/C=C/c3ccc(Br)s3)nc12	x	-5.4%	x	u	19µM*	u
c1ccc(-c2ccc(SCc3cccnc3)nn2)nc1	-6.4%	u	u	u	u	u
O=C(O)CCn1cnc2c(=S)nc[nH]c21	-3.3%[7.66 µM]	x	-10.7%[9.22 µM]	x	x	x
CC(C)(C)c1ccc(C(=O)/C(C#N)=C/c2cccs2)cc1	x	1.7%	x	0.1%	1.2µM*	4.9%
Cc1ccc(OCC(=O)N/N=C/c2cn(C)c3ccccc23)cc1	x	3.5%	x	2.8%	10.7µM*	10.7%
COc1ccccc1CNc1ncnc2c1cnn2-c1ccc(C)cc1	x	x	x	x	16.9µM*	x
Cc1cccc(C)c1NC(=O)C1CCCN(S(=O)(=O)c2c(C)noc2/C=C/N(C)C)C1 (centres undefined)	x	x	-5.5%	x	-1.1%	x
CCCCc1cc2c(cn1)C(=O)C(C)(OC(C)=O)C(=O)C2 (centres undefined)	-7.6%[7.66 µM]	x	2.3%[9.22 µM]	x	x	x
COc1ccc(NC(=O)Nc2ccc3c(c2)CCC3)c(OC)c1	2.9%	11.5%	-6.8%	4.3%	-3.5%	10.3%

High-throughput results as filed in PubChem.
